# PubChem BioAssay AID463173 (ICCB-Longwood Screening Facility, Harvard Medical School, 2010)
# In all, about 52,000 compounds went through this assay and about 4,300 (8.3%) were called active. The sample holds actives, similar compounds and a random draw of the others, so the mix is not that of the screen. Rule as the data show it: active = survival mostly below about 52% (no sharp cut-off); inactive = mostly above about 56%.
# Tested on: DeltatarO mutant
# Assay: S. aureus survival, RN4220 and DeltatarO strains – OD600, teichoic acid synthesis inhibitors, primary screen (AID 463173)
# Conditions: S. aureus RN4220 wild type/DeltatarO growth, OD600, 18 h, stronger effect = lower value, screened at 18.75 µg/mL (by protocol)
row,SMILES,survival
1,CCN(CC)S(=O)(=O)c1cccc(C(=O)Nc2ccccc2C(=O)Nc2ccc(OC)cc2)c1,78% (inactive)
2,CCOc1ccc(CCNS(=O)(=O)c2c(C)nc3sc(C)cn3c2=O)cc1OCC,58% (inactive)
3,CC(O)Cc1nsc(NC(=O)c2cccs2)n1 (stereo not drawn),81% (inactive)
4,COc1ccc(C)cc1NC(=O)CCc1c(C)nn(-c2ccc(N3CCCCC3)nn2)c1C,78% (inactive)
5,Clc1ccc(-c2ccc(CNCCSc3nnnn3-c3ccccc3)o2)cc1,52% (inactive)
6,Cc1nc2nc(NC(=O)c3ccc(Cl)cc3)[nH]n2c(=O)c1Cc1ccccc1,105% (inactive)
7,COc1cccc(NC(=O)Cn2c(=O)n(Cc3ccccc3)c(=O)c3ccccc32)c1,125% (inactive)
8,O=C(Nc1ccc(S(=O)(=O)N2CCC(c3nc4ccccc4s3)CC2)cc1)c1ccc(F)cc1,63% (inactive)
9,Cc1ccc(-c2nnn3c2nc(N2CCC(C)CC2)c2ccccc23)cc1,-6% (active)
10,CCn1nc(C)c2c(-c3ccccc3)cc(=O)n(C(C)C(=O)NCCc3ccc(Cl)cc3)c21 (stereo not drawn),87% (inactive)
11,COc1cc(OC)cc(C(=O)Nc2ccc3oc(-c4ccc(Cl)cc4)nc3c2)c1,50% (active)
12,Cc1nn2c(=O)cc(COC(=O)COc3ccccc3C)nc2s1,101% (inactive)
13,Cc1cccc(-n2ncc3c(N4CCCCCC4)ncnc32)c1,92% (inactive)
14,COc1ccc(-n2ncc(C(=O)NCc3ccco3)c2C2CCN(C(=O)OC(C)(C)C)CC2)cc1,83% (inactive)
15,O=S(=O)(c1ccc2ccccc2c1)n1nc(-c2ccco2)nc1NCc1ccc(F)cc1,106% (inactive)
16,COc1ccccc1OCCSc1nc2ccccc2n1CC(=O)N1CCOCC1,94% (inactive)
17,O=C(Nc1ccc(OC(F)(F)F)cc1)C(Cc1ccccc1)NS(=O)(=O)c1cccc2nsnc12 (stereo not drawn),49% (active)
18,COc1ccc(-c2nc3sc(CCNS(=O)(=O)c4c(C)cc(C)cc4C)c(C)n3n2)cc1,-1% (active)
19,COc1ccc(-c2cn3nc(N4CCCC(C(=O)Nc5cccc(Cl)c5C)C4)sc3n2)cc1 (stereo not drawn),82% (inactive)
20,CCOc1ccccc1CNC(=O)c1ccc(Cn2c(SCc3ccccc3)nc3cccnc32)cc1,74% (inactive)
21,CCOc1ccc(NC2=NCCC(=O)N2Cc2cccs2)cc1,83% (inactive)
22,O=C(N=Nc1c(O)[nH]c2ccccc12)C1CC1c1ccccc1 (stereo not drawn),35% (active)

row,SMILES,survival
1,Cc1ccc(CNC(=O)CCN2C(=O)C(C)Oc3ccc(C)cc32)cc1 (stereo not drawn),128% (inactive)
2,Cc1ccc(CNCc2cccn2-c2nnc(N3CCCC3)s2)cc1,86% (inactive)
3,Cc1ccc2nc(CSc3nnc(NC(=O)CC(C)C)s3)cc(=O)n2c1,76% (inactive)
4,CCOC(=O)c1cc(-c2ccccc2)nn1Cc1ccccc1,-12% (active)
5,CC1=C(c2ccc(C)c(C)c2)S(=O)(=O)N=C1N1CCC(C(=O)NC(C)c2ccccc2)CC1 (stereo not drawn),84% (inactive)
6,Cc1ccc(CN(Cc2ccco2)C(=O)COc2ccc(Cl)cc2Cl)cc1,96% (inactive)
7,CCOC(=O)C1=C(CS(=O)(=O)c2cccc(C(F)(F)F)c2)NC(=O)NC1c1cccc(OC)c1 (stereo not drawn),48% (inactive)
8,CC(C)c1nnc(N2C(=O)c3oc4ccccc4c(=O)c3C2c2cccc(O)c2)s1 (stereo not drawn),62% (inactive)
9,COc1ccc(C(=O)Nc2cccc(OCc3cc(=O)n4c5c(sc4n3)CCCC5)c2)cc1,55% (inactive)
10,COc1ccc(N(C(=O)c2ccco2)C(C(=O)NC2CCCC2)c2cc(OC)c(OC)c(OC)c2)cc1 (stereo not drawn),84% (inactive)
11,CC(=O)Nc1cc2c(cc1C(=O)c1ccccc1)OCCO2,108% (inactive)
12,Cc1ccc2c(=O)cc(C(=O)Nc3nnc(C)s3)oc2c1,76% (inactive)
13,N#Cc1ccc(OC(=O)c2cc(-c3ccc4c(c3)OCCO4)on2)cc1,117% (inactive)
14,Cc1ccc(NC(=O)CC2Nc3cccc4cccc(c34)NC2=O)cc1 (stereo not drawn),61% (inactive)
15,CNC(=O)C1CCN(C(=O)N2CC(C)Oc3ccc(Cl)cc32)CC1 (stereo not drawn),59% (inactive)
16,CCc1ccc(NC(=O)N2c3ccccc3Sc3ccccc32)cc1,-2% (active)
17,Cc1ccc(Nc2ncc(C(=O)Nc3ccc(F)cc3F)c3ccccc23)cc1Cl,37% (active)
18,CCOc1ccc(-c2nnc(SCC(=O)NC3CCCCC3)nc2-c2ccc(OCC)c(OC)c2)cc1OC,78% (inactive)
19,Cc1cccc(NC2=NCC(=O)N2Cc2ccccc2)c1,89% (inactive)
20,CCCCOc1cccc(C(=O)N(Cc2ccc(Cl)cc2)C2CCS(=O)(=O)C2)c1 (stereo not drawn),54% (inactive)
21,COc1ccc(NC(=O)COCc2cc(-c3ccco3)on2)cc1Cl,112% (inactive)
22,COc1ccc2oc(=O)c(-c3nnc(-c4ccc(C)cc4)o3)cc2c1,138% (inactive)

row,SMILES,survival
1,CCCNc1nc2c(c(=O)n(C)c(=O)n2C)n1CC(O)COc1ccccc1 (stereo not drawn),62% (inactive)
2,CCn1c(=O)cc(OCC(=O)Nc2ccc(C)c(F)c2)c2ccccc21,60% (inactive)
3,Cc1c(C(=O)N(C)C)sc2c1c(=O)n(-c1ccc(Cl)c(Cl)c1)c(=O)n2CC(=O)Nc1cccc(C(F)(F)F)c1,46% (active)
4,CS(=O)(=O)c1ccccc1-c1nnc(NC(=O)c2ccc3c(c2)OCCO3)o1,-4% (active)
5,CCOc1ccc(CN2CCc3nc(Nc4ccc5c(c4)OCCO5)ncc3C2)cc1,89% (inactive)
6,COC(=O)c1ccccc1NC(=O)CSc1nc2ccsc2c(=O)n1CCC(C)C,88% (inactive)
7,COc1ccc(C2CC(=O)N(Cc3cccc(F)c3)c3ccccc3S2)cc1 (stereo not drawn),47% (active)
8,Clc1ccc(CCNc2nc3ccccc3c3nc(-c4ccccc4)nn23)cc1,29% (active)
9,CC(=O)c1ccc(NC(=O)c2cn(-c3ccccc3)nc2-c2ccc(Br)cc2)cc1,75% (inactive)
10,CCOc1ccc(-c2nonc2NC(=O)c2oc3ccc(F)cc3c2C)cc1,117% (inactive)
11,COC(=O)c1ccc([C@@H]2Nc3c(C)cc(C)cc3[C@@H]3C=CC[C@@H]32)cc1,51% (active)
12,COCc1cc(C)nc2sc3c(=O)n(-c4cc(C)ccc4C)nnc3c12,87% (inactive)
13,COc1cc(NC(=O)CSc2nc3nc(C)c(Cc4ccccc4Cl)c(C)n3n2)cc(OC)c1,73% (inactive)
14,O=C(NCc1nc2ccccc2[nH]1)c1c(F)cccc1F,56% (inactive)
15,CCC(NC(C)=O)c1ccccc1 (stereo not drawn),71% (inactive)
16,CCOC(=O)c1c(C)oc2nc(C)nc(Nc3cc(C)cc(C)c3)c12,89% (inactive)
17,COc1ccc(CNC(=O)CCCn2nc(C)c3c(C)n(-c4ccc(C)cc4)nc3c2=O)cc1OC,74% (inactive)
18,CC1(C)CC(=O)C2=C(C1)NC1=C(C(=O)CC(C)(C)C1)C2c1ccc2c(c1)OCO2,96% (inactive)
19,CCOc1ccc(-c2c(C)nn3c(C)c(C(=O)Nc4cc(C)cc(C)c4)cnc23)cc1OCC,118% (inactive)
20,COc1cccc2c1Oc1ncccc1N(c1ccc(C(=O)NCc3ccccc3Cl)s1)C2,91% (inactive)
21,CCc1ccc(CNC(=O)CCn2nc(C)c3c(C)n(-c4ccccc4)nc3c2=O)cc1,55% (inactive)
22,Cc1cc(C)cc(-n2nnc(-c3nsc(NC(=O)c4ccccc4Cl)n3)c2C)c1,64% (inactive)

row,SMILES,survival
1,Cc1ccc(Oc2c(C(F)(F)F)oc3cc(OCC(=O)NC4CCCCC4)ccc3c2=O)cc1,46% (active)
2,CCC(Sc1nnc2c(n1)[nH]c1ccccc12)C(=O)Nc1ccccc1OC (stereo not drawn),56% (inactive)
3,CCc1ccc2ncc3c(-c4ccc(C)cc4)nn(CC(=O)Nc4ccc(C)cc4)c3c2c1,55% (inactive)
4,Cc1ccc(C)c(CSc2ccc3nnc(CCNS(=O)(=O)c4ccccc4)n3n2)c1,75% (inactive)
5,Cc1cccc(C(=O)Nc2nnc(S(=O)(=O)N3CCCc4ccccc43)s2)c1,17% (active)
6,CCOc1ccccc1N(C)C(=O)c1sc2nc3n(c(=O)c2c1C)CCCC3,64% (inactive)
7,CC1CC(C)CN(C(=O)Cn2cnc3c2c(=O)n(C)c(=O)n3C)C1 (stereo not drawn),107% (inactive)
8,Cc1nc2nc(SCc3c(F)cccc3Cl)nn2c(C)c1Cc1ccccc1,66% (inactive)
9,CCOc1cc(CNC(=O)C2CCN(c3nc4ccccc4[nH]3)CC2)cc(OCC)c1OCC,20% (active)
10,Cc1ccc(Nc2c(-c3ccc(O)cc3)nc3cccc(C)n23)cc1,84% (inactive)
11,Cc1cccc(NC(=O)Cn2c(=O)c3cccn3c3ccccc32)c1C,43% (active)
12,COc1ccc2cc(C#N)c(N3CCCN(C(=O)/C=C/C(=O)O)CC3)nc2c1,105% (inactive)
13,Cc1ccc2sc(NC(=O)c3ccc4c(c3)OCCO4)nc2c1C,92% (inactive)
14,COC(=O)c1ccccc1NC(=O)CSc1n[nH]c(CC(C)C)n1,47% (inactive)
15,COc1ccc(OC)c(NC2=C(c3ccccc3)C(=O)c3ccccc32)c1,62% (inactive)
16,COc1cccc(C(=O)Nc2cccc(C(=O)OCc3cc(=O)n4c(C)csc4n3)c2)c1,128% (inactive)
17,O=C(NCCn1ccc2ccccc21)c1ccc(Cl)cc1,87% (inactive)
18,CCCn1c(CNC(=O)c2ccc(F)cc2)nc2ccccc21,76% (inactive)
19,CCOC(=O)c1ccc(N2C(=O)c3n[nH]c(C)c3C2c2ccc(C(C)C)cc2)cc1 (stereo not drawn),86% (inactive)
20,CCOC(=O)c1cccc(Nc2cc(-c3ccccc3)ncn2)c1,15% (active)
21,COc1ccccc1-c1cc(C(F)(F)F)nc(S(=O)(=O)CCCC(=O)Nc2ccc(F)cc2F)n1,67% (inactive)
22,COc1cccc(CNC(=O)CCS(=O)(=O)c2cc3c4c(c2)CCN4C(=O)CC3)c1,68% (inactive)
